PubChem BioAssay (NCATS)
Inconclusive results are not listed. Calls of active or inactive are those of the source. Unless noted, the call rests on the fitted dose curve; in most records, active means well fitted curve in the direction sought with a large enough effect; inconclusive means small, poorly fitted or top-dose-only effect, or another doubt; inactive means no such curve, though single readings can be large; an effect the other way counts as inactive or inconclusive.

Assays:
[1] = OV-KATE Cancer Cell Toxicity qHTS against the NCATS CANVASS Library (AID 1347345)
How it was run: (§1)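 Cells were seeded at 1000 per well, allowed 4 h at 37 degrees C/5% CO2, then pin-treated with an 11-point compound series. After 72 h, viability was read as CellTiter-Glo luminescence following 15min at room temperature.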

[2] = HPAF-II Cancer Cell Toxicity qHTS against the NCATS CANVASS Library (AID 1347346)
How it was run: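 Using 1000 HPAF-II cells per well, we titrated compounds over 11 concentrations for 72 h at 37 degrees C/5% CO2, with bortezomib as control. Cell survival was quantified by CellTiter-Glo luminescence.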

[3] = UWB1.289 Cancer Cell Toxicity qHTS against the NCATS CANVASS Library (AID 1347347)
How it was run: as §1

[4] = Panc-1005 Cancer Cell Toxicity qHTS against the NCATS CANVASS Library (AID 1347349)
How it was run: as §1

[5] = SW1088 Cancer Cell Toxicity qHTS against the NCATS CANVASS Library (AID 1347350)
How it was run: as §1

[6] = U-118MG Cancer Cell Toxicity qHTS against the NCATS CANVASS Library (AID 1347351)
How it was run: as §1

[7] = COV-362 Cancer Cell Toxicity qHTS against the NCATS CANVASS Library (AID 1347352)
How it was run: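 Using an ATP-based luminescent reagent after three days of treatment, toxicity is scored across an eleven-concentration range in wells holding 1000 cells each.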

[8] = A2780 Cisplatin Sensitive Ovarian Cancer Cell Toxicity qHTS against the NCATS CANVASS Library (AID 1347353)
How it was run: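 Quantitative HTS format: eleven compound concentrations applied to pre-seeded cells, 72 h incubation at 37 °C, then ATP detection by luminescence.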

[9] = HPAF-II 24hr Apoptosis Induction qHTS against the NCATS CANVASS Library (AID 1347356)
How it was run: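 Using an 11-point qHTS format, HPAF-II cells in DMEM/10% FBS received compounds for 24 h; doxorubicin titration as control. Caspase-3/7 activity quantified by DEVD-luciferase luminescence.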

[10] = HEK293 18hr Apoptosis Induction qHTS against the NCATS CANVASS Library (AID 1347357)
How it was run: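 Cells seeded at 500/well in DMEM + 10% FBS. Compounds pinned, 11 concentrations. 18 h, 37 degrees C/5% CO2. Caspase-Glo 3/7 added, 15 min RT dark, luminescence read.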

[11] = HPAF-II 12hr Apoptosis Induction qHTS against the NCATS CANVASS Library (AID 1347358)
How it was run: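 Twelve-hour compound exposure of HPAF-II cells in DMEM with 10% FBS, then luminescent Caspase-Glo 3/7 detection after 15 min at room temperature; doxorubicin control.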

[12] = HEK293 24hr Apoptosis Induction qHTS against the NCATS CANVASS Library (AID 1347359)
How it was run: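 HEK293 cells (500/well, DMEM + 10% FBS) were exposed to compounds in an 11-point series for 24 hours at 37 degrees C, then caspase-3/7 activity was read by Caspase-Glo DEVD luciferase luminescence after 15 min.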

[13] = HPAF-II 18hr Apoptosis Induction qHTS against the NCATS CANVASS Library (AID 1347360)
How it was run: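 Seed HPAF-II cells at 500/well in DMEM + 10% FBS, pin-transfer compounds, incubate 18 hours at 37 degrees C/5% CO2, add Caspase-Glo 3/7 reagent, wait 15 min, read luminescence.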

[14] = HEK293 12hr Apoptosis Induction qHTS against the NCATS CANVASS Library (AID 1347361)
How it was run: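 Cells are seeded, dosed with an 11-point compound series and incubated 12 hours. Caspase-3/7 activity is detected by luminescent DEVD-substrate reagent after 15 minutes at room temperature.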

[15] = tested on: NAD(P)H diaphorase (Clostridium kluyveri); assay: Diaphorse counterscreen qHTS: Assay Interference Panel against the NCATS CANVASS Library (AID 1347362)
How it was run: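 Clostridium kluyveri diaphorase in PBS with 0.01% Tween-20 was preincubated 15 min at room temperature in the dark with compounds (11-point series). Resorufin fluorescence (ex 525/20, em 598/25) was read 5 min after adding resazurin/NADH.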

[16] = molecular target: Luciferin 4-monooxygenase (Photinus pyralis) (UniProt P08659); assay: Firefly luciferase counterscreen qHTS: Assay Interference Panel against the NCATS CANVASS Library (AID 1347363)
How it was run: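 Purified P. pyralis luciferase was added to compounds (11-point series) preincubated 15 min at room temperature with substrate containing 0.013 mM D-luciferin and 0.013 mM ATP; luminescence was read after 5 min.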

[17] = KB-8-5-11 Cancer Cell Toxicity qHTS against the NCATS CANVASS Library (AID 1347364)
How it was run: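 Luminescent ATP signal (CellTiter-Glo, 10 min at room temperature) measured cell survival of KB-8-5-11 after 72 hr compound treatment. For confirmation, the cells were also grown with 1uM tariquidar.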

[18] = qHTS for ATAD5 Agonist screened against the NCATS CANVASS Library (AID 1347367)
How it was run: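 HEK293T-ATAD5 luc reporter; 2000 cells/well; 5hr settle; cpd 11-pt qHTS; 16hr 37C 5% CO2 dark; viability by CellTiter-Fluor (AFC fluorescence); then luciferase luminescence, 30min RT.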

[19] = MCF7 Cancer Cell Toxicity qHTS against the NCATS CANVASS Library (AID 1347369)
How it was run: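 Cells seeded at 500/well, then compound pinned. Plates incubated 72 hr at 37C, 5% CO2. CellTiterGlo added; luminescence read.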

[20] = qHTS for ATAD5 Antagonist screened against the NCATS CANVASS Library (AID 1347370)
How it was run: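 HEK293T-ATAD5 luc reporter, 2000 cells/well; 5hr attach; cpd + 10 uM 5-FUrd; 16hr 37C, 5% CO2. Readouts: CellTiter-Fluor fluorescence (1hr), then Amplite luciferase luminescence (30min RT).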

[21] = molecular target: Nuclear receptor subfamily 1 group I member 3 (Homo sapiens) (UniProt Q14994); assay: qHTS for Constitutive Androstane Receptor (CAR) Antagonist screened against the NCATS CANVASS Library (AID 1347372)
How it was run: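 Cells were seeded and left 4hr to attach, then received compound at 11 concentrations and 50 nM CITCO. Following 24hr incubation, fluorescence viability and luciferase luminescence were read sequentially.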

[22] = molecular target: Nuclear receptor subfamily 1 group I member 3 (Homo sapiens) (UniProt Q14994); assay: qHTS for Constitutive Androstane Receptor (CAR) Agonist screened against the NCATS CANVASS Library (AID 1347373)
How it was run: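 In an 11-point concentration series, compounds were incubated 24hr with HepG2 cells carrying hCAR and a CYP2B6-2.2kb reporter, with PK11195 at 1.5uM final. A CellTiter-Fluor viability read preceded the ONE-Glo luminescence read.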

[23] = qHTS for Hypoxia signaling pathway (HIF-1) antagonists against the NCATS CANVASS Library (AID 1347374)
How it was run: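 Beta-lactamase reporter under HRE control in ME-180 cells; CoCl2 stimulus (60 uM solution as added), compounds 11-pt qHTS, 17 h 37C. CCF4 dye 2 h RT, 460/530 nm emission. CellTiter-Glo viability in same wells.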

[24] = 10-beta competent E. coli microbial cell viability qHTS against the NCATS CANVASS Library (AID 1347376)
How it was run: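 Overnight 37C exposure of 10-beta E. coli (0.2 OD) to an 11-point concentration series; ATP-based luminescence after 20 min room-temperature reagent incubation; daunomycin as control.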

[25] = qHTS for H2AX Agonists against the NCATS CANVASS Library (AID 1347378)
How it was run: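 CHO-K1, 1000 cells/well, o/n 37C; cpd several conc, 3 hr 37C, 0.76% DMSO; lyse 30 min RT; cryptate anti-pH2AX(S139) + d2 anti-H2AX, 24 hr RT; HTRF 665/620.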

[26] = qHTS for Antimalaria activity screened against the NCATS CANVASS Library (AID 1347380)
How it was run: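 Measures proliferation or cytotoxicity against Dd2 blood stages in 72 h cultures, 11-point qHTS dosing, with SYBR Green fluorescence as read-out; dihydroartemisinin titration served as control.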

[27] = Inflammasome Signaling qHTS Counterscreen: IL-1-beta AlphaLISA counterscreen against the NCATS CANVASS Library (AID 1347381)
How it was run: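 Here, no cellular stimulation occurs; compounds in an 11-point series meet 4 pg purified IL-1-beta directly. Bead-based AlphaLISA detection follows (1 h acceptor/antibody, then 30 min donor, dark, room temperature), with excitation at 680 nm.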

[28] = Cytotoxicity qHTS for assessment of Hepg2 cells membrane integrity screened against the NCATS CANVASS Library (AID 1347387)
How it was run: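 Membrane damage in HepG2 monolayers was estimated from released LDH, measured with CytoTox-ONE (ex 560/em 590 nm), after 5 hr treatment across 0.59 nM - 46 uM final.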

[29] = qHTS for Activators of p53 Stress Response Pathway screened against the NCATS CANVASS Library (AID 1347388)
How it was run: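 p53RE-bla HCT-116 cells (4000/well) were plated 5 h at 37C, exposed to compounds for 16 h at 37C over an 11-point concentration series, then loaded with CCF4 for 2 h at room temperature; 460/530 nm emission ratio read.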

[30] = qHTS assay for small molecule disruptors of mitochondrial membrane potential screened against the NCATS CANVASS Library (AID 1347389)
How it was run: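 Cells (HepG2) seeded the day before received compound or DMSO for 1 hr, then Mito-MPS dye for 30 min at 37C; emission at 590 nm over 535 nm gave the polarization signal.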

[31] = Secretion counterscreen for inhibitors of the SERCaMP assay screened against the NCATS CANVASS Library (AID 1347390)
How it was run: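 SH-SY5Y-GLuc STOP cells; 4 h attach; cpds 0.001 - 77 uM (qHTS, 11 pts), 20 h 37C/5% CO2; coelenterazine in glow buffer; luminescence, 5 s exposure.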

[32] = qHTS for activators of dead-cell proteases activity screened against the NCATS CANVASS Library (AID 1347392)
How it was run: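 Cytotoxicity in HepG2 cells was assessed by released protease cleaving AAF-aminoluciferin, with luminescence as signal. Exposure lasted 5 h at 37C across an 11-point series.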

[33] = Vero-766 cells viability qHTS against the NCATS CANVASS Library: Counterscreen for Zika virus inhibition assay (AID 1347394)
How it was run: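 Vero 766, no virus; 1000 cells/well; o/n attach; cpd 11-pt; 72 h, 37C, 5% CO2; CTG luminescence; cell-free media wells = 100% inhibition.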

[34] = qHTS for inhibitors of Wild type Zika virus screened against the NCATS CANVASS Library (AID 1347396)
How it was run: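 Protection against wild-type Zika cytopathic effect is measured in African green monkey Vero 766 cells exposed to an 11-point compound series. Surviving cells are quantified by CellTiter Glo luminescence after 72 h.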

[35] = Viability qHTS for inhibitors of the SERCaMP assay screened against the NCATS CANVASS Library (AID 1347400)
How it was run: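 Measures loss of viability in SERCaMP reporter SH-SY5Y cells treated for 48 h with compounds; luminescent ATP detection by CellTiter-Glo.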

[36] = Redox Reaction Profiling qHTS: Assay Interference Panel against the NCATS CANVASS Library (AID 1347401)
How it was run: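 Quantitative HTS over an 11-point series was run in HEPES pH 7.3 with 50 mM NaCl, 200 uM DTT and 5 uM resazurin. Initial and 15-min resorufin fluorescence readings were taken.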

[37] = qHTS for inhibitors of Rabies Virus screened against the NCATS CANVASS Library (AID 1347402; calls by dose curve)

Measured: Potency

Sequence of Nuclear receptor subfamily 1 group I member 3 (Homo sapiens) (Q14994 whole entry, looked up): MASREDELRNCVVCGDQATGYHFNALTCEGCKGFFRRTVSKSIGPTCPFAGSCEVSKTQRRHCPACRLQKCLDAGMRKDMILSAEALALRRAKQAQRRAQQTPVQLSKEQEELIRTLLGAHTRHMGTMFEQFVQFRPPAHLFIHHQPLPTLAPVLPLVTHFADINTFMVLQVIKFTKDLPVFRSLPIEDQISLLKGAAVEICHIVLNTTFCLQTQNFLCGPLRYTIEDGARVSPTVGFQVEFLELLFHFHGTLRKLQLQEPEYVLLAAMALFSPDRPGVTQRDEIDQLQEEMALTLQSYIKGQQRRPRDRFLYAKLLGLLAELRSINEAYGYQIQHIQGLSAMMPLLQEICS
Sequence of Luciferin 4-monooxygenase (Photinus pyralis) (P08659 whole entry, looked up): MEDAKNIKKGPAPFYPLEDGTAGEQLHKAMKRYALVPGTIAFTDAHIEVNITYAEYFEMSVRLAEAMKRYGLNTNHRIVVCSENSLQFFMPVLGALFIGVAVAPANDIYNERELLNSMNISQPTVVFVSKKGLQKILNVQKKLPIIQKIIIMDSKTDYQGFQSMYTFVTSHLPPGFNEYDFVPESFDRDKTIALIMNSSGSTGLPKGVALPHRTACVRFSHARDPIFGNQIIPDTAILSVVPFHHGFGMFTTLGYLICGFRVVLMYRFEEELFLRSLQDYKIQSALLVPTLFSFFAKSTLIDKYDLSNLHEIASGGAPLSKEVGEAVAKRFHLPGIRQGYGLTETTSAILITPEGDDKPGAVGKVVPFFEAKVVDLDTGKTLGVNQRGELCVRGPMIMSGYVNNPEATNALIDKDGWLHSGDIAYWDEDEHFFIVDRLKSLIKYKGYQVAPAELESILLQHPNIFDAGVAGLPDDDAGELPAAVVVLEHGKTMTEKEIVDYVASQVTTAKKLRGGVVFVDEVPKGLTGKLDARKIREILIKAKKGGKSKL

CO[C@H](c1ccccc1)[C@H]1NC(=O)C(C)NC(=O)C(C[C@@H](C)CO)N(C)C(=O)[C@@H](C(O)c2cn(C(C)(C)C3CO3)c3ccccc23)NC(=O)C(C(C)C=C(C)C)NC(=O)C(CC(C)C)N(C)C(=O)C(C(C)C)NC1=O (some centres not stated)
active: [26] 292 nM
inactive: all other assays above
